IDE exosite inh: exo-site inhibitors of human insulin-degrading enzyme; P14735; purified IDE, FL-6b probe fluorescence polarization; hits give low values; z-score at 20 µM; 17,000 compounds, 6.3% hits;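 active = z-score of -3 or lower, meaning strong loss of probe binding signal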;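 also: His-tagged human IDE residues 42-1019 made in E. coli with 30 nM FL-6b probe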
Target sequence (P14735 42-1019 limits assumed): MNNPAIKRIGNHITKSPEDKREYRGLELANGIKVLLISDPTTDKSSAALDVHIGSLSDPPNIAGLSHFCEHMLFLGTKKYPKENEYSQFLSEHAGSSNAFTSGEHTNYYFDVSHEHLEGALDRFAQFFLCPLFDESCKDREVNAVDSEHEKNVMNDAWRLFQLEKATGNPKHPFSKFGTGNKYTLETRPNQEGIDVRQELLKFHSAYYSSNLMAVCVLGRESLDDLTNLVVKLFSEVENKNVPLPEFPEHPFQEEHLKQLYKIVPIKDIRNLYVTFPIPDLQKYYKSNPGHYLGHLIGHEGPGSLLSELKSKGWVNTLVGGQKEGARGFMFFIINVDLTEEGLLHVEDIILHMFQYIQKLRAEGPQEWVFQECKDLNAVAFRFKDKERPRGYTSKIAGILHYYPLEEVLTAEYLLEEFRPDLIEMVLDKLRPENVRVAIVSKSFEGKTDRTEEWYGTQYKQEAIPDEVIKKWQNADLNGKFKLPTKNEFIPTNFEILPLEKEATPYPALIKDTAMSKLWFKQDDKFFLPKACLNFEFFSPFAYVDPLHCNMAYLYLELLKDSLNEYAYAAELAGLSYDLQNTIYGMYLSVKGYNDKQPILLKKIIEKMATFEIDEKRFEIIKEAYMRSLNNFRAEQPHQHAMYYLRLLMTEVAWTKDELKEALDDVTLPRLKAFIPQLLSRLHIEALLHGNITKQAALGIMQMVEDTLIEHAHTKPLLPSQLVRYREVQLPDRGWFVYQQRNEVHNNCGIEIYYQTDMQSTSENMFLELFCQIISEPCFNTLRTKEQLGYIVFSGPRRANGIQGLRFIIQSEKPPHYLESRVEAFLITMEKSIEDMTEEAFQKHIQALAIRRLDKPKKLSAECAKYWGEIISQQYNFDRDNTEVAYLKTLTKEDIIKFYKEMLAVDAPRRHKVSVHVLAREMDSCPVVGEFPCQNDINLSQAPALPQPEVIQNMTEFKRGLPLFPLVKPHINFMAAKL
Numbers without * were called inactive; ! = not active in a repeat. Shown is part of a subset that was picked to be rich in hits.

SMILES	IDE exosite inh
CCS(=O)(=O)N1CCCCN2[C@H](CO)[C@@H](c3ccc(-c4ccc(C#N)cc4)cc3)[C@H]2C1	3.9
O=C(C1CC1)N1CC(=O)N2[C@H](CO)[C@H](c3ccc(C#CC4CCCC4)cc3)[C@H]2C1	1.7
CC(=O)N(CC(C)C)C[C@@H]1[C@H](c2ccc(C3=CCCC3)cc2)[C@H](CO)N1C(C)=O	2.9
O=C(CN1CCOCC1)N1CCCCN2[C@@H](CO)[C@@H](c3ccc(Br)cc3)[C@@H]2C1	1.3
Cc1cccc(-c2ccc([C@H]3[C@@H](CO)N4CCCCN(S(=O)(=O)c5ccccc5F)C[C@H]34)cc2)c1	-3.5*
COc1ccccc1-c1ccc([C@@H]2[C@H]3CN(C(=O)c4ccncc4)CCCCN3[C@H]2CO)cc1	-14*
COc1ccc2c3c(n(C)c2c1)[C@H](CO)N(C)CC31CCN(C(=O)c2ccc3c(c2)OCO3)CC1	0.21
CCCN1[C@H](CO)[C@H](c2ccc(C#Cc3ccccc3)cc2)[C@@H]1CNC1CCCC1	-0.9
COc1ccccc1NC(=O)N1C[C@H]2[C@@H](c3ccccc31)[C@H](CO)N2C(=O)C1CCCC1	1.6
O=C(Nc1cccc(F)c1)N1CCCCN2[C@H](C1)[C@H](c1ccc(C#CC3CC3)cc1)[C@@H]2CO	3.9
CCCC#Cc1ccc([C@@H]2[C@H](CO)N3C(=O)CN(C(=O)c4ccncc4)C[C@@H]23)cc1	4.1
CC(C)NC(=O)Nc1ccc2c(c1)C(=O)N([C@@H](C)CO)C[C@H](C)[C@H](CN(C)C(=O)C1CCCCC1)OCCCC[C@@H](C)O2	0.61
COc1ccccc1-c1ccc([C@H]2[C@@H](C#N)N(C(=O)C3CCC3)[C@@H]2CO)cc1	-4.8*
COc1ccc(-c2ccc([C@@H]3[C@H](CO)N4C(=O)CN(C(=O)c5cccnc5)C[C@@H]34)cc2)cc1	-1.5
O=C1CN(Cc2ccc(F)cc2)C[C@H]2[C@H](c3ccc(-c4ccccc4F)cc3)[C@@H](CO)N12	-1.2
COc1ccc(NC(=O)N2CCCCN3[C@H](CO)[C@H](c4ccc(-c5ccccc5F)cc4)[C@H]3C2)cc1	0.79
OC[C@H]1[C@@H](c2ccc(-c3ccccc3)cc2)[C@H]2CN(Cc3cncnc3)CCCCN21	-1.3
O=C1CNC[C@@H]2[C@H](c3ccc(C4=CCCC4)cc3)[C@@H](CO)N12	0.17
O=C(c1cccnc1)N1CC(=O)N2[C@H](C1)[C@H](c1ccc(-c3cccnc3)cc1)[C@@H]2CO	1.8
Cc1ccccc1-c1ccc([C@@H]2[C@H]3CN(C(=O)Cc4ccccn4)CC(=O)N3[C@H]2CO)cc1	-18*
O=C(c1ccc(F)cc1)N1CC(=O)N2[C@H](CO)[C@@H](c3ccc(/C=C/c4ccccc4)cc3)[C@@H]2C1	0.7
c1ccc(CN2[C@@H]3CNC[C@H]2C3c2ccc(-c3cccnc3)cc2)nc1 (stereo not given in full)	1.7
COCCN(C[C@H]1N[C@H](CO)[C@H]1c1ccc(-c2ccc(F)cc2)cc1)C(C)=O	4.7
O=C(Nc1cccc(F)c1)N1CC(=O)N2[C@@H](CO)[C@@H](c3ccc(-c4ccc(F)cc4)cc3)[C@@H]2C1	0.59
COc1cccc(CNC(=O)C[C@H]2CC[C@@H]3[C@@H](COc4ccc(NC(=O)c5cccs5)cc4C(=O)N3C)O2)c1	-0.15
SMILES	IDE exosite inh
O=C1CN(S(=O)(=O)Cc2ccccc2)C[C@H]2[C@H](c3ccc(C#Cc4ccccc4)cc3)[C@@H](CO)N12	0.58
COc1cccc(C#Cc2ccc([C@H]3[C@@H](CO)N4C(=O)CN(C(=O)C5CC5)C[C@@H]34)cc2)c1	-4.9*
CC(=O)N1CCCCN2[C@H](CO)[C@@H](c3ccc(-c4cccc(C)c4)cc3)[C@@H]2C1	-3.5*
Cc1ccccc1-c1ccc(C2[C@@H]3CN(C(=O)Cc4ccncc4)C[C@H]2N3)cc1 (stereo not given in full)	-9*!
O=C(C1CCOCC1)N1CC(=O)N2[C@H](C1)[C@@H](c1ccc(Br)cc1)[C@@H]2CO	1.9
COc1ccccc1NC(=O)N1CCCCN2[C@@H](CO)[C@H](c3ccc(-c4cccc(F)c4)cc3)[C@@H]2C1	3.1
O=C(c1ccc(F)cc1)N1CCCCN2[C@@H](CO)[C@@H](c3ccc(/C=C/c4ccccc4)cc3)[C@@H]2C1	-0.79
C/C=C/c1ccc([C@H]2[C@@H](CO)N(C(=O)COC)[C@@H]2CNC(=O)CC)cc1	3.7
CCCNC(=O)C[C@H]1CC[C@@H]2[C@@H](COc3ccc(NC(=O)CC)cc3C(=O)N2C)O1	-0.058
O=C(Cc1ccccn1)N1CC(=O)N2[C@H](CO)[C@@H](c3ccc(-c4ccc(F)cc4)cc3)[C@@H]2C1	2.1
Cc1cccc(-c2ccc([C@H]3[C@H]4CN(S(=O)(=O)c5cn(C)cn5)CCCCN4[C@H]3CO)cc2)c1	1.4
C[C@H](CO)N1C[C@H](C)[C@H](CN(C)S(=O)(=O)c2ccccc2F)Oc2ncc(/C=C/c3ccccc3)cc2C1=O	-1.7
Cc1noc(C)c1S(=O)(=O)Nc1ccc2c(c1)CC(=O)N([C@H](C)CO)C[C@@H](C)[C@H](CN(C)Cc1ccc(Oc3ccccc3)cc1)O2	-1.1
OC[C@H]1[C@@H](c2ccc(C#Cc3ccccc3F)cc2)[C@H]2CN(Cc3cncnc3)CCCCN21	-2.1

Screening data as filed in PubChem.
